TDP43 rescue: TDP-43 toxicity inhibition in yeast; 1.8% of 410,000 active; TDP-43 expressing yeast growth rescue, BacTiter-Glo, 24 h; AID 652104; Potency, µM (series often up to 46.1 µM), inactives show top-dose growth rescue (activation), usual class: activators; note: % of control where 0% means no effect; nearly all actives have a fitted effect of over 50% in size
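Yeast cells expressing TDP-43 under galactose induction are exposed to compounds for 24 hr at 30 deg C. BacTiter-Glo luminescence measures growth, so protective compounds score as activators.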
Abeta yeast res: compounds reversing amyloid beta toxicity in yeast; yeast expressing A-beta42, growth rescue, OD600, 48 h; response scale: 0% DMSO, 100% iron-clioquinol control; Potency, µM (highest dose often 46.1 µM), hits mostly activators; 0.063% of 410,000 active; AID 1347071; note: nearly all actives have a fitted effect of over 55% in size
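Yeast A-beta toxicity model in growth medium with pinned compounds, 48 h at 30 C; growth read as absorbance at 600 nm. Normalized to FeCl3/clioquinol equimolar mix (positive) and DMSO (negative).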
aSyn yeast inh: rescues yeast growth from alpha-synuclein toxicity; Yeast expressing alpha-synuclein, growth rescue, BacTiter-Glo, 24 h; Potency, µM (top dose mostly 46.1 µM), without a hit: top-dose growth rescue (activation), most hits filed as activators; 0.14% of 370,000 active; note: % of control where 0% means no effect; nearly all actives have a fitted effect of over 65% in size
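Rescue of yeast growth: cells expressing toxic alpha-synuclein, induced in galactose at OD600 0.02, incubated with compound 24 h at 30 C. ATP luminescence quantified growth; inhibitors of toxicity appear as activators.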
Mm-Cpn inhibitor: blocks the Methanococcus maripaludis chaperonin Mm-Cpn. 0.031% of 330,000 active. Potency, µM (highest dose often 76.9 µM), without a hit: top-dose activity, negative = inhibition, usual class: inhibitors. purified Mm-Cpn ATPase, ADP Transcreener TR-FRET; note: % is set by controls: 0 for no effect and ±100 for the full control effect; nearly all actives have a fitted effect of over 80% in size
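Quantitative HTS used 25 nM Mm-CPN and 10 uM ATP in magnesium/KCl Tris buffer, pH 7.4, with 1 mM DTT. Hydrolysis ran 30 min at 37°C; ADP was read by HTRF.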
ClpP mod: qHTS Assay for Activators of ClpP; purified B. subtilis ClpP, FRET peptide cleavage, 20 min; 1.9% of 340,000 active; ATP-dependent Clp protease proteolytic subunit (Bacillus subtilis (strain 168)), P80244; Potency, µM (series often up to 57.5 µM), inactives show at the top dose activity change, negative = active; active = well fitted falling curve with a large enough effect; inconclusive = small, poorly fitted or top-dose-only effect; inactive = no such curve, though single readings can be large or run the other way; note: the source files actives as falling curves though it sought activators and does not explain the sign; nearly all actives have a fitted effect of over 65% in size
Target sequence (P80244 whole entry, looked up): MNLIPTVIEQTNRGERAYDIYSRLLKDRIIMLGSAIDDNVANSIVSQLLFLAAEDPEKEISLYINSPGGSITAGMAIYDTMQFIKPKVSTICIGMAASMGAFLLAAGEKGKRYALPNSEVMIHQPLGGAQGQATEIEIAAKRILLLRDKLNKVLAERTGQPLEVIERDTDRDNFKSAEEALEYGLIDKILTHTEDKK
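Buffer: 100 mM Tris/HCl pH8, 100 mM KCl, 0.05% low protease BSA, 2.5% glycerol, 0.01% Tween-20. ClpP 10 microg/mL final; 20 min RT; delta FRET normalized to ADEP and DMSO controls.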
FUS suppressor: FUS proteinopathy suppression in yeast; S. cerevisiae FUS-expressing, growth rescue, OD600, 24 h; 0.24% of 390,000 active; Potency, µM (top dose mostly 76.6 µM), hits mostly activators;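 note: plate controls were DMSO vehicle for no effect and reference control for full effect; nearly all actives have a fitted effect of over 55% in size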
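Absorbance at 600 nm, taken 24hr after compound addition, measured rescue of FUS-yeast growth at 30C. Induction used 2% galactose with seeding at OD 0.005. Controls: CP55940 from 92uM final, DMSO only.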
* marks the source's active call; other numbers are inactive results; i = inactive; ? = inconclusive; / = no result given; ! = not active in a repeat; [ ] = remark or other dose. Most compounds without a hit are left out; they make up all but 3.6% or so of the library. Unless noted, calls come from the whole dose curve; as a rule, active = well fitted curve in the direction sought with a large enough effect; inconclusive = small, poorly fitted or top-dose-only effect, or another doubt; inactive = no such curve, though single readings can be large; an effect the other way counts as inactive or inconclusive. Potency is the fitted concentration of half-maximal effect.

SMILES	TDP43 rescue	Abeta yeast res	aSyn yeast inh	Mm-Cpn inhibitor	ClpP mod	FUS suppressor
O=C(CCC(=O)OCc1ccc(Br)cc1)Nc1ccccc1	7.08µM*	i	3.5%	1.6%	-1.0%	i
COc1ccc(-c2cc(C(F)(F)F)n3nc(C(=O)Nc4ccccc4SC)cc3n2)cc1OC	7.6%	i	-4.9%	/	-1.5%	i
CCCOc1ccc(CSCCNC(=S)Nc2ccccc2)cc1	24.3%	?	-2.9%	2.1%	4.7%	i
COc1ccccc1N1CCN(C(=O)c2ccc(CS(=O)c3ccccc3C)o2)CC1 (stereo not drawn)	-2.7%	i	/	/	-1.0%	i
COc1nnc(-c2ccc(N3CCCCC3)c(NC(=O)C3CCCCC3)c2)c2ccccc12	-21.7%	i	0.2%	2.3%	-11.6%	/
CCOc1ccc(Nc2ncnc3onc(-c4ccc(Cl)cc4)c23)cc1	22.4µM*	i	/	/	?	i
O=S(=O)(c1ccc(Cl)cc1)N1CCN(c2nc(-c3cccs3)nc3ccccc23)CC1	-7.7%	i	6.9%	2.2%	20µM*!	i
Cc1ccc2c(c1C)NC(=O)CC2c1ccc(Cl)cc1Cl (stereo not drawn)	35.5µM*	i	/	/	1.5%	i
Cn1c2ccccc2c2cnn(CC(=O)Nc3ccccc3C(F)(F)F)c(=O)c21	23.4%	i	/	/	-26.8%	i
C[C@H]1CC2C3CCC4=CC(=O)C=C[C@]4(C)[C@@]3(Cl)[C@@H](O)C[C@]2(C)[C@@]1(O)C(=O)CO (stereo partly drawn)	/	/	18.9%	/	/	/
O=C(Nc1c(C(=O)N2CCN(c3ccccc3F)CC2)oc2ccccc12)c1ccc(Br)o1	11.0%	i	/	/	-8.6%	i
CC(C)c1nc(N2CCN(C(=O)c3ccccc3)CC2)c(C#N)c2c1COC(C)(C)C2	?	i	5.8%	0.8%	28.2µM*	i
COc1ccc(CNC(=O)CCSCc2cccc(Cl)c2)cc1	24.5%	i	9.2%	1.1%	0.8%	i
O=[N+]([O-])c1ccc(N2CCN(C(=S)NCc3ccc(Cl)cc3)CC2)cc1	?	5.62µM*	23.4%	-4.9%	3.0%	i
COc1ccccc1N1CCN(C(=O)c2ccc3c(c2)N(Cc2cc(C)ccc2C)C(=O)c2ccccc2S3(=O)=O)CC1	28.3%	i	/	/	0.8%	i
Cc1ccc(N(C(=O)COc2ccccc2C)S(=O)(=O)c2ccc(Cl)cc2)cc1	7.2%	i	/	/	0.708µM*	i
O=C(Nc1ccc(-c2nc3ccccc3o2)cc1)c1ccc2c(c1)OCO2	-17.8%	i	-5.8%	/	31.6µM*	i
CCOc1nc(OCC)nc(N2CCC(C)CC2)n1	10.2%	i	0.9%	0.5%	0.4%	i
O=C(O)Cc1ccc(Oc2ncc(C(F)(F)F)cc2Cl)cc1	12.6µM*	i	1.7%	-1.0%	/	i
COc1ccc(-c2nnc(SC(C)C(=O)Nc3cccc(Cl)c3)o2)cc1 (stereo not drawn)	12.6µM*	i	13.8%	0.0%	0.4%	i
O=C(COC(=O)c1cccc2ccccc12)Nc1ncc(C(F)(F)F)cc1Cl	9.7%	i	8.1%	-7.0%	35.5µM*	i
CCc1cccc(NC(=O)Cn2c(=O)n(CCC(=O)NCc3ccccc3Cl)c(=O)c3sccc32)c1	22.7%	i	/	/	-0.8%	i
COc1ccc(-c2noc(CCc3ccccc3)n2)cc1	17.8µM*	i	-11.0%	0.5%	-0.7%	i
COc1cc(Cl)c(C)cc1NC(=O)CSc1nc2c(c(=O)[nH]1)CCCC2	0.0%	i	/	/	0.6%	i
Cc1cccc(C)c1OCC(=O)N/N=C/c1ccc2c(c1)OCO2	11.8%	i	1.9%	0.1%	-2.7%	i
SMILES	TDP43 rescue	Abeta yeast res	aSyn yeast inh	Mm-Cpn inhibitor	ClpP mod	FUS suppressor
Cc1ccc2c(c1)C(c1ccccc1)N(C(=O)c1ccc(S(=O)(=O)N3CCCC3)cc1)CC(=O)N2 (stereo not drawn)	5.2%	i	/	/	-2.4%	25.1µM*
O=C(CN1C(=O)CCSc2ccccc21)Nc1ccc(Cl)c(Cl)c1	/	/	/	/	/	i
COc1ccc(C(=O)c2cnc3ccccc3c2-c2ccccc2)cc1	35.5µM*	i	13.5%	0.1%	-0.6%	i
COC(=O)Nc1ccc(=O)n(Cc2c(Cl)cccc2Cl)c1	0.0%	i	-11.1%	-1.9%	28.2µM*	i
CCCn1c2ccccc2c2cnn(CC(=O)NCCc3ccc(OCC)c(OCC)c3)c(=O)c21	15.4%	i	/	/	-12.6%	i
CCOc1ccc(C(=O)/C=C/c2cc(OC)c(OC)c(OC)c2)cc1	25.3%	i	-10.0%	-1.8%	1.0%	i
NC(=O)c1sc2nc3c(c(-c4ccco4)c2c1N)CCC3	6.6%	i	10µM*	-8.3%	4.2%	i
O=S(=O)(NCC(c1cccs1)S(=O)(=O)c1ccccc1)c1ccc(F)cc1 (stereo not drawn)	3.55µM*	i	/	/	2.3%	i
CCCCCC[C@@H](CN(CCCC)S(C)(=O)=O)c1ccccc1	/	/	/	/	/	i
COCC(=O)Nc1nc(-c2ccc([N+](=O)[O-])cc2)cs1	11.3%	i	-1.8%	-2.8%	0.0%	i
CCC(=O)N/C(N)=N/c1nc(C)c2cc(OC)ccc2n1	3.7%	i	1.4%	0.8%	3.16µM*	i
O=C(COC(=O)C1CCCCC1)Nc1ccccc1OC(F)F	12.6µM*	i	6.5%	0.8%	/	i
COc1cccc(C(=O)N2CCN(c3nc4cc(C)cc(C)c4cc3C#N)CC2)c1	35.5µM*	i	3.8%	/	?	i
CN(C(=O)c1ccno1)c1nnc(-c2ccccn2)s1	-16.5%	i	-6.9%	-9.7%	-22.9%	i
OCC1O[C@H]([S-])[C@H](O)[C@@H](O)[C@@H]1O.[Au+] (stereo partly drawn)	/	/	-6.0%	/	/	/
